# From the supplement of paper PMC10338343
# ± gives the standard deviation. The full ranking holds about 8,200 sequences; the median of “pre-steady-state target cleavage rate” is about 0.024, and the highest 2% start at about 1.3. Only a selection was taken, and the highest values are over-represented in it overall.
# System: MIWI (PIWIL1) piRISC loaded with L1MC piRNA (30 nt)
# Experiment: pre-steady-state target cleavage rate (min^-1); MIWI and MILI are mouse PIWI proteins and EfPiwi is from a freshwater sponge; tags in brackets are library labels; higher = faster piRNA-guided slicing of the target
# Details: guide: L1MC piRNA 5'p-UAACUAAAUACUAUGCAAGCUGUAGGUCCU
# Description: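 Cleave-'n-Seq: a library of target RNAs (target site embedded in constant flanks, ACAGCATTCCGCGTTAGTGATATCCG... 5' flank; DNA-blocked outside the site) at 0.1 nM was incubated with 1 nM active mouse MILI or MIWI piRISC (synthetic 5'-monophosphorylated piRNA guide) with or without 500 nM mouse GTSF1 at 33 °C for 1 min to 16 h. Uncleaved targets were sequenced and normalised to non-target controls, and the pooled three trials were fitted to a burst-and-steady-state model to give the pre-steady-state cleavage rate (min^-1; k3 is constrained to at most 1e-4). Sequence is the target site only; target names encode pairing extent (gX:gY) and contiguous / 1-mismatch / 2-mismatch / bulge geometry. Fits with R² ≤ 0 are excluded.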
# [1] = auxiliary factor: 500 nM mouse GTSF1
# [2] = auxiliary factor: none (no GTSF1)
Sequence,pre-steady-state target cleavage rate [1],pre-steady-state target cleavage rate [2]
UCCUGGAUCAGCUUGCAUAGUAUUUAGUUC [g2:g22:cont:t1C],1.14 ± 0.052,0.0609 ± 0.012
AGACCUACAGCUUGCAUAGUAUUUAGUUA,1.46 ± 0.052,0.0902 ± 0.017
UGGACCUACUGCUUGCAAAGUAUUUAGUUA,1.23 ± 0.059,0.0383 ± 0.0078
UCCUGGUACAGCUUGCAUAGUAUUUAGUUA [g2:g24:cont:t1A],0.82 ± 0.041,0.0692 ± 0.013
UCCACCUACAGCUUGCAUAGUAAAUACAAA,0.155 ± 0.037,
UCCUGGAUCAGCUUGCUAAGUAUUUAGUAA,0.00706 ± 0.004,
UCCUGGAACAGGUUGCAUAGUUUUUAGUUA,0.167 ± 0.016,0.0162 ± 0.0044
UCCUGGAUCAACUUGCAUAGUAUUUAGUUA,1.01 ± 0.051,0.0248 ± 0.0054
UGGACCUACAGCUUGCAUAGUAUUUAGUUA [g2:g29:cont:t1A],1.61 ± 0.09,0.0718 ± 0.013
AGGACCAACAGCUUGCAUUGUAUUUAGUUA,0.923 ± 0.044,0.0356 ± 0.0086
AGGACCUACAGCUUGCAUAGUAUUUAGUUC [g2:g30:cont:t1C],0.664 ± 0.055,0.0568 ± 0.01
UCCUGCUACAGCUUGCUUAGUAUUAAGUUA,0.403 ± 0.038,0.00887 ± 0.0026
UCCUGGAUCAGCUUGCAUAGUAUUUAGUUU [g2:g22:cont:t1U],1.54 ± 0.089,0.0667 ± 0.016
UCGACCUACAGCUUGGAUAGUAUUUACAAA,0.179 ± 0.036,
UCCUGGUAUCAGCUUGCAUAGUAUUUAGUUA,0.546 ± 0.06,0.062 ± 0.014
AGGACCUACAGCUGCAUAGUAUUUAGUUA,1.15 ± 0.068,0.0107 ± 0.0029
AGGACCUACUGCAUGCAUAGUAUUUAGUUA,1.3 ± 0.06,0.0566 ± 0.01
UCCUGGUACAGCUUGCAUCGUAUUUAGUUA,0.203 ± 0.024,0.0269 ± 0.0059
UCCAGCUACAGCUUGCAUAGUUUUUAGUUA,0.253 ± 0.026,0.0203 ± 0.0032
UCGACACUACAGCUUGCAUAGUAUUUAGUUA,0.961 ± 0.061,0.0557 ± 0.0088
UCCUGGAUGACUUGCAUAGUAUUUAGUUA,0.412 ± 0.03,0.0206 ± 0.0053

Sequence,pre-steady-state target cleavage rate [1],pre-steady-state target cleavage rate [2]
UCGACCUACAGUUGCAUAGUAUUUAGUUA,0.955 ± 0.065,0.00747 ± 0.0023
AGGACCUACAGGUUGGAUAGUAUUUAGUUA,1.24 ± 0.079,0.0408 ± 0.0067
ACGACCUACAGCUUGCUUAGUAUUUAGUUA,1.57 ± 0.074,0.0527 ± 0.013
UCCUGCUCAGCUUGCAUAGUAUUUAGUUA,1.09 ± 0.043,0.0636 ± 0.013
UCGACCUACAUCUUGCAUAGUAUUUAGUUA,1.61 ± 0.043,0.077 ± 0.014
UGGACCUACAGCUUGCGUAGUAUUUAGUUA,1.79 ± 0.11,0.0538 ± 0.01
UCCUCCUACAGCUUGCAUAGUUUUUAGAUA,0.228 ± 0.036,0.00676 ± 0.0025
UCGACCUACUAGCUUGCAUAGUAUUUAGUUA,0.784 ± 0.042,0.0512 ± 0.01
UCCUCUUACAGCUUGCAUAGUAUUUAGUUA,1.62 ± 0.055,0.061 ± 0.0099
AGGAGGUACAGCUUGCAUAGUAUUUAGAAA,0.324 ± 0.044,0.0123 ± 0.0037
UCCUGCUACAGCUUGCAAACUAUUUAGUUA,0.363 ± 0.027,0.00719 ± 0.0031
UCGACCUACGAGCUUGCAUAGUAUUUAGUUA,0.737 ± 0.077,0.0529 ± 0.011
AGCACCUACAGCUUGCAUAGUAUUUAGUAA,0.974 ± 0.12,0.197 ± 0.062
UCCACCUACUGCUUGCAUAGUAUUUACUUA,0.243 ± 0.025,0.0254 ± 0.0034
UCCUGGAUGAGCUAGCAUAGUAUAUAGUUA,0.194 ± 0.031,0.00454 ± 0.0041
UCGACCUACAGCUUGCAUAGUAUUUAGUAA,1.15 ± 0.061,0.0683 ± 0.014
UGCACCUACAGCUUGCAUUGUAUUUAGUUA,0.808 ± 0.057,0.0286 ± 0.0068
UCGACCUACAGCUUGCUUAGUAUUUUCAAA,0.329 ± 0.048,
ACGACCUACAGCUUGGAUAGUAUUUAGUUA,1.68 ± 0.067,0.0728 ± 0.011
UCGACCUACAGCUUGGUUAGUAUUUAGUUA,1.42 ± 0.058,0.00908 ± 0.0026
UCGACCUACAGCUUGCAUAUAUUUAGUUA,0.489 ± 0.044,

Sequence,pre-steady-state target cleavage rate [1],pre-steady-state target cleavage rate [2]
UGGAGGUACAGCUUGCAUAGUAUUUAGUUA,1.35 ± 0.064,0.0828 ± 0.015
UCCUGCUACAGCUUGCUUAGUAUUUAGUAA,0.279 ± 0.023,0.0083 ± 0.002
UCCACCUAGCAGCUUGCAUAGUAUUUAGUUA,0.833 ± 0.057,0.0454 ± 0.0087
UCCAUCUACAGCUUGCAUAGUAUUUAGUUA,0.731 ± 0.031,0.0538 ± 0.0076
UGGACCUACAGAUUGCAUAGUAUUUAGUUA,1.12 ± 0.11,0.042 ± 0.0077
UGGACCUCCAGCUUGCAUAGUAUUUAGUUA,1.39 ± 0.054,0.08 ± 0.014
UGGAGCUACAGCUUCCAUAGUAUUUAGUUA,0.275 ± 0.047,0.00584 ± 0.0013
UGGACCUACAGCUUGCAUACUAUUUUCAAA,0.0881 ± 0.021,
AGGACCUACAGCUUGCAUAGUAAUUAGAAA,0.475 ± 0.071,0.00445 ± 0.0038
AGGACCUACAGCGUUGCAUAGUAUUUAGUUA,1.21 ± 0.086,0.0748 ± 0.015
UCCAACCUACAGCUUGCAUAGUAUUUAGUUA,1.05 ± 0.037,0.055 ± 0.0073
UCGACUCUACAGCUUGCAUAGUAUUUAGUUA,1.48 ± 0.06,0.0579 ± 0.0096
UCCUGGAUGUCGAUGCUUAGUAUUUUGUUA,< 0.0001,
UCCUCCCACAGCUUGCAUAGUAUUUAGUUA,1.15 ± 0.04,0.0641 ± 0.012
UCGACGAUCAGCUUGCAUAGUAUUUAGAAA,0.494 ± 0.05,0.0104 ± 0.0033
UCCUGGAUGUCCUUGCAUAGUAUUUAGUGUA,0.0232 ± 0.0073,0.00487 ± 0.0027
UCCUGCUACAGCUUGCAUAGUAUUUAGUUUA,1.17 ± 0.077,0.0574 ± 0.012
UCCUCCUACACCUUGCAAAGUAUUUAGUUA,0.831 ± 0.043,0.0328 ± 0.0065
UGGAGGAACAGCUUGCAUAGUAUUUAGUAA,0.754 ± 0.05,0.0519 ± 0.012
